PfM18AAP inh: blocks P. falciparum M18 aspartyl aminopeptidase; AID 1822; inhibition, % at 7.35 µM; recombinant PfM18AAP, H-Glu-NHMec fluorogenic cleavage; 290,000 compounds, 1.2% hits;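 active means inhibition above the campaign mean inhibition over all tested compounds plus 3 SD, cut at about 28% in these data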
PfG6PD inh: PfG6PD (Plasmodium falciparum) enzyme inhibition | PfGluPho enzyme, NADPH resazurin-diaphorase fluorescence | inhibition, % at 20 µM | 350,000 compounds, 0.78% hits | AID 504690;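 active means inhibition reaching at least a set limit at 20 µM in the primary screen, cut at about 59% in these data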
PRMT1 FP inh: inhibitors of human PRMT1. Q99873. AID 652257. recombinant PRMT1, activity-based probe fluorescence polarization. 370,000 compounds, 1.3% hits. inhibition, % at 2.79 µM;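 active means inhibition above about 21% made by adding two undisclosed values, limit read from the data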
MBD2 inh: inhibitors of human MBD2 binding to methylated oligonucleotide. Q9UBB5. TR-FRET. inhibition, % at 4.4 µM. 370,000 compounds, 0.31% hits. AID 686964; in the data active means inhibition above about 13%
Target sequence (Q9UBB5 whole entry, looked up): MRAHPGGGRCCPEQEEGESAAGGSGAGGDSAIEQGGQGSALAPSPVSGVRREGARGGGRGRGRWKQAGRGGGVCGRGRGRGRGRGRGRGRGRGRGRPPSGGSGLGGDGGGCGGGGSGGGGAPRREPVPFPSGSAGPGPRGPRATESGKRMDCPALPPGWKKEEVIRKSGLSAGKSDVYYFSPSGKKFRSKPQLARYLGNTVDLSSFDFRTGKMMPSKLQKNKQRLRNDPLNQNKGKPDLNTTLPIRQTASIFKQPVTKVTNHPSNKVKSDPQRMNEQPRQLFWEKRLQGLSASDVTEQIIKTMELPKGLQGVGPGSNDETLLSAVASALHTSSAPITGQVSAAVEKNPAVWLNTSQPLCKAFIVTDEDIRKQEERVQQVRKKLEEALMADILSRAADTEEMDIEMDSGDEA
UHRF1 binding: blocks human UHRF1 binding to methylated DNA | Q96T88 | UHRF1 binding to methylated oligo, TR-FRET | inhibition, % at 4.4 µM | 370,000 compounds, 0.75% hits | AID 687016; in the data active means inhibition above about 21%;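 further: UHRF1 SRA domain binding a hemimethylated CpG hairpin DNA probe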
A number is an active result; i = inactive; nt = not tested or not shown. Shown are actives, neighbours in structure and some others; about 3.3% of the full set was active somewhere.

SMILES	PfM18AAP inh	PfG6PD inh	PRMT1 FP inh	MBD2 inh	UHRF1 binding
COC(=O)c1ccc2nc(-c3cccc(Cl)c3)c(Cc3ccccc3OC)n2c1	nt	nt	i	i	21
CCCCC(CC)c1nnc(NC(=O)c2cccs2)s1 (stereo not drawn)	i	i	i	i	i
Cc1cccc(CCN2C(N(C)C)=NC[C@@H]2C)c1	nt	i	i	i	i
Clc1cccc(CNc2ccn3nc(-c4ccco4)cc3n2)c1	nt	nt	23	i	i
C[C@@H]1CN([C@@H](C)CO)C(=O)c2ccccc2-c2ccccc2CO[C@@H]1CN(C)Cc1ccc(Cl)c(Cl)c1	nt	nt	i	i	i
CC(=O)Nc1nnc(SCC(=O)N2C(C)CCCC2C)s1 (stereo not drawn)	i	i	i	i	i
COc1cc(CNc2ccc(O)cc2)cc(Br)c1OCc1ccccc1	i	i	i	i	i
CC(=O)OCC1=C(C(=O)O)N2C(=O)C(NC(=O)C(C)Cn3nc(C)c(Cl)c3C)C2SC1 (stereo not drawn)	i	i	25	i	i
O=C(CSc1n[nH]c(-c2ccncc2)n1)c1ccccc1	i	i	i	i	i
C(=Cc1c[nH]c2ccccc12)c1ccc2ccccc2n1	nt	i	i	i	i
COc1cc(/C=C2/S/C(=N/S(=O)(=O)c3ccccc3)NC2=O)c([N+](=O)[O-])cc1OC	i	i	33.5	i	i
CC(C)(C)N1C(=O)Cc2c1nc(N)c1c(N)nc(N3CCCCC3CO)c(C#N)c21 (stereo not drawn)	i	88.8	nt	nt	nt
CC1CN(C2CCCCC2)C(=S)NC1=O (stereo not drawn)	nt	i	i	i	i
COc1cccc(CNC(=O)[C@H]2CCCN2C(=O)[C@H]2CCCN2C(=O)c2ccc(OC(F)(F)F)cc2)c1	nt	nt	i	i	i
COCCCNC(=O)C[C@H]1C[C@@]2(C(=O)OC)C(=C[C@H](C(C)(C)C)O[C@@H]2C)N(CCc2ccc(OC)c(OC)c2)C1=O	nt	nt	i	i	i
CN1C(=O)Cc2cc(S(=O)(=O)Nc3ccc(Cl)cc3)ccc21	29.2	i	i	i	i
O=C(CC1C(=O)NCCN1C/C=C/c1ccccc1)NCCc1ccncc1 (stereo not drawn)	i	i	i	i	23
CC12CCC(/C(=C/NNc3ccc([N+](=O)[O-])cc3[N+](=O)[O-])C1=O)C2(C)C (stereo not drawn)	nt	i	i	i	i
COc1cc(C2Nc3ccc4ncccc4c3C3=C2C(=O)CC(C)(C)C3)cc(OC)c1O (stereo not drawn)	i	i	i	i	i
CCc1c(O)nc(SCC(=O)c2ccccc2)n(-c2ccccc2)c1=O	i	i	23.7	i	i
CCOC(=O)c1c(N2C(=O)C=CC2=O)sc(C)c1C	i	67	nt	nt	nt
O=C(O)/C=C/c1ccc(O)c(O)c1	81.7	i	i	i	i
C[C@H]1CN(c2ccccc2)C(=O)[C@@H]1CC(=O)Nc1ccccc1	nt	i	i	i	i
CCCCCN1CCCCC(NC(=O)C2CCCCC2)C1=O (stereo not drawn)	nt	nt	i	i	i
CC12CCC(C(=O)N(CC(O)CN3CCN(Cc4ccccc4)CC3)C1=O)C2(C)C (stereo not drawn)	i	i	i	i	24.1
SMILES	PfM18AAP inh	PfG6PD inh	PRMT1 FP inh	MBD2 inh	UHRF1 binding
Brc1ccc(C2=CC(c3cccs3)n3ncnc3N2)cc1 (stereo not drawn)	i	i	95	i	i
COc1ccc(C(=O)NCc2ccc3c(c2)cc(C)n3C)cc1OC	i	i	24	i	i
Fc1ccc(C2CC(c3ccco3)=NN2c2ccccc2)cc1 (stereo not drawn)	i	i	i	i	i
Cc1cccc(C(=O)Nc2cccc3cccnc23)c1	i	i	i	i	i
CCn1c(SCC(=O)N/N=C/c2cccc(Oc3ccccc3)c2)nnc1-c1ccccc1	nt	nt	i	i	i
O=C(COC(=O)c1cccc(O)c1)Nc1ccc(S(=O)(=O)N2CCOCC2)cc1	nt	i	i	i	i
COc1ccc(N2CCN(C(c3ccccc3)c3sc4nc(C)nn4c3O)CC2)cc1 (stereo not drawn)	nt	i	i	i	i
O=C(NNc1nc2c(F)cccc2s1)c1ccc(F)cc1	30	i	i	i	i
COCCN1Cc2cccc(C(=O)NCCCN3CCCC3=O)c2C1=O	i	i	i	i	i
N=C1C(=O)OCC1c1ccccc1NC(=O)c1ccc(F)cc1 (stereo not drawn)	i	i	i	i	51
Cc1ccc(NC(=O)c2cccc(C(=O)Nc3ccc(C)cc3C(=O)O)c2)c(C(=O)O)c1	i	i	i	i	i
CCN(CC)S(=O)(=O)c1ccc(C(=O)/C=C/c2ccc(-c3ccc([N+](=O)[O-])cc3)o2)cc1	28	i	i	i	i
COc1cc(OC)cc(-c2n[nH]c(=S)n2-c2ccc3c(c2)OCCO3)c1	i	i	i	i	i
O=[N+]([O-])c1cccc(-c2n[nH]c(=S)n2Cc2ccccc2)c1	29	i	i	i	i
Cc1cccc(C)c1NC(=O)C1(NC(=O)Cn2cccc([N+](=O)[O-])c2=O)CCCCC1	i	i	i	i	24
CCOc1ccc(Cl)cc1-c1cc(C(=O)NCc2cc(C(F)(F)F)cc(C(F)(F)F)c2)[nH]n1	nt	nt	i	i	45
COc1ccc(CCNc2nc(C)cc(=O)[nH]2)cc1OC	i	i	i	i	i
CC(NC(=O)c1ccc(CS(=O)(=O)c2cccc(C(F)(F)F)c2)o1)c1ccc2c(c1)OCCO2 (stereo not drawn)	i	i	i	i	41.5
CCCCc1c(O)nc(SCCN(C)C)n(-c2ccccc2)c1=O	i	i	24.2	i	i
COc1ccccc1N(CC(O)Cn1c2ccccc2c2ccccc21)S(=O)(=O)c1ccccc1 (stereo not drawn)	i	i	i	i	21
COc1ccc(CC(=O)NC(=S)NNC(=O)COc2c(C)cccc2C)cc1	46.8	i	i	i	i
COc1cc(C(=O)NNC(=O)c2ccc(NC(=O)C(C)(C)C)cc2)cc(OC)c1OC	i	i	i	i	32.2
COC(=O)c1ccc2nc(-c3ccc(C)cc3)c(Cc3ccc(C)cc3)n2c1	nt	nt	i	i	21
Cc1cccnc1NC(=O)/C=C/c1ccc2c(c1)OCO2	i	i	i	i	23
Cc1ccnc2nc(C(=O)Nc3ccc4c(c3)OCO4)nn12	i	i	i	i	23
SMILES	PfM18AAP inh	PfG6PD inh	PRMT1 FP inh	MBD2 inh	UHRF1 binding
COc1ccccc1C1c2c(ncn(-c3ccccc3)c2=N)Oc2ccc3ccccc3c21 (stereo not drawn)	nt	nt	i	i	i
Cc1sc2ccc3sccc3c2[n+]1C	29.8	i	76.5	i	i
Cn1cnc([N+](=O)[O-])c1NC(C)(C)C	i	i	i	i	i
CC(C)C(C(=O)NC1CCCC1)N(CC1CCCO1)C(=O)CNS(=O)(=O)c1ccc(F)cc1 (stereo not drawn)	i	i	i	i	28.2
COc1ccc(S(=O)(=O)NCc2cccs2)cc1	i	i	i	i	48
Cc1ccc(-n2c(N)c(C(=O)N3CCOCC3)sc2=S)cc1	i	i	i	i	i
CCCCCn1c(=O)[nH]c2cc(C(=O)N3CCN(CC)CC3)ccc2c1=O	i	i	i	i	25
